Giardia killer: Small Molecules that selectively kill Giardia lamblia: qHTS. Giardia lamblia trophozoite viability. activity change, % at 7.66 µM, hits read low. 340,000 tested, 0.15% active. AID 540267, 2011; in the data active means activity change below about -80%; inconclusive means between about -30% and that limit;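 further: parasites exposed to compound for two days anaerobically before the ATP read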
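Viability, read as ATP luminescence: trophozoites at 100 cells/well, compound added, 48 hrs anaerobic at 37 deg C, then 15-30 min room-temperature development before reading.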
ELG1 DNA repair: qHTS screen for small molecules that inhibit ELG1-dependent DNA repair in human embryonic kidney (HEK293T) cells expressing luciferase-tagged ELG1 | HEK293T ELG1-luciferase reporter, luminescence, 16 h; DNA damage induced by 5-fluorouridine | Potency, µM (highest dose often 46.1 µM), hits mostly inhibitors | 330,000 tested, 2.3% active; further: nearly all actives have a fitted effect of over 55% in size
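Overnight (16 hr) co-exposure of 2,000 cells/well to 5-fluorouridine and compound at 37 °C preceded detection. Luciferase was quantified via ONE-Glo luminescence; loss of signal denotes inhibition.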
RORgamma inh: qHTS for inhibitors of ROR gamma transcriptional activity; Nuclear receptor ROR-gamma (Mus musculus), P51450; Potency, µM (top dose mostly 53.6 µM), most hits filed as inhibitors; 310,000 tested, 5.4% active; Drosophila S2 Gal4-RORgamma UAS-luciferase reporter, 20 h; further: nearly all actives have a fitted effect of over 60% in size
Target sequence (P51450 whole entry, looked up, the tested form may be a part): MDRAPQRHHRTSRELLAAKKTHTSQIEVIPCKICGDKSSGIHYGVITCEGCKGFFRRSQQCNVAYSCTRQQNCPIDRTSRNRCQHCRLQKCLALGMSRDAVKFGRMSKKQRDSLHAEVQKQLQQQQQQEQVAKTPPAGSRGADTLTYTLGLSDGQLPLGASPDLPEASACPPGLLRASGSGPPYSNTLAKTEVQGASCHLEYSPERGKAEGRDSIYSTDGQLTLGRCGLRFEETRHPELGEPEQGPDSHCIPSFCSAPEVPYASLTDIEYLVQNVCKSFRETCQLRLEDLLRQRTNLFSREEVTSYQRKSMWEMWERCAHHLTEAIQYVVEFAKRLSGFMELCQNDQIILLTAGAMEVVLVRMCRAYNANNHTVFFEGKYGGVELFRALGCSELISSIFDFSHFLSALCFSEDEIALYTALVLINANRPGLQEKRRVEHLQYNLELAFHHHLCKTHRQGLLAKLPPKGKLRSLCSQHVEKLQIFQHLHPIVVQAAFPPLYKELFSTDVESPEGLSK
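Compounds are pin-transferred onto Drosophila Schneider cells expressing a copper-inducible Gal4–ROR gamma transactivation domain fusion. After 1 hr, copper sulfate is added to 700 uM final; luciferase is read 20 hr later.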
p53 reactivator: qHTS assay for re-activators of p53 using a Luc reporter | Potency, µM (doses to about 92.2 µM), usual class: activators | 320,000 tested, 0.063% active | H1299 p53-A138V BP100-luciferase reporter, luminescence, 24 h; further: nearly all actives have a fitted effect of over 45% in size
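H1299 (p53-null), stable ts p53-A138V + BP100-Luc; 1000 cells/well, Opti-MEM/10% FBS; cpd 4 pt, 1:5; 24 h, 37 deg C, 5% CO2; detection reagent 10 min RT; luminescence.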
BRCA1 expr act: qHTS Assay to Identify Small Molecule Activators of BRCA1 Expression | MCF7-BRCA1-FFLuc reporter, luminescence, 48 h; response scale: scaled: vehicle 0%, 10 µM genistein 100% | Potency, µM (series often up to 46.1 µM), usual class: activators | 380,000 tested, 1.1% active; further: nearly all actives have a fitted effect of over 80% in size
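Quantitative HTS in MCF7 cells stably reporting BRCA1 expression via firefly luciferase. Compound treatment lasts 48 h at 37 °C in phenol-red free MEM. Activation is expressed relative to genistein at 10 microM and DMSO.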
Gal4-VP16 FLuc: VP16 counterscreen qHTS for inhibitors of ROR gamma transcriptional activity; Drosophila S2 Gal4-VP16 UAS-luciferase, luminescence, 20 h; Potency, µM (highest dose often 53.6 µM), actives largely listed as inhibitors; 310,000 tested, 3.5% active;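 further: Gal4-VP16 expression switched on by copper sulfate through the metallothionein promoter; nearly all actives have a fitted effect of over 50% in size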
Numbers stand for hits; [ ] = another dose, or the depositor's remark. Hits are enriched below; roughly 7.6% of the tested compounds scored in any of these assays. Unless noted, the call rests on the fitted dose curve; in most records, active means well fitted curve in the direction sought with a large enough effect; inconclusive means small, poorly fitted or top-dose-only effect, or another doubt; inactive means no such curve, though single readings can be large; an effect the other way counts as inactive or inconclusive.

Screening O=C1N[C@H](Cc2ccccc2)COC(=O)[C@H](Cc2ccc(F)cc2)CC/C=C/C[C@@H]1CC(=O)N(CCO)Cc1ccccc1 returned Giardia killer inactive, ELG1 DNA repair 20.6µM, p53 reactivator inactive and BRCA1 expr act inactive.
For OC[C@H]1O[C@@H](c2nc(-c3ccc(Br)cc3)no2)C[C@@H]1O the results were BRCA1 expr act 7.9µM.
BrC(/C=C\c1ccccc1)=N/Nc1nc(N2CCOCC2)nc(N2CCOCC2)n1 was read as Giardia killer inactive, ELG1 DNA repair 12µM, RORgamma inh inactive, p53 reactivator inactive, BRCA1 expr act inactive and Gal4-VP16 FLuc inactive.
For O=C(c1ccco1)N1CCN(C(=S)Nc2ccccc2C(F)(F)F)CC1 the results were Giardia killer inactive, ELG1 DNA repair 21µM, RORgamma inh inactive, p53 reactivator inactive, BRCA1 expr act inactive and Gal4-VP16 FLuc inactive.
For Nc1nc(NCCO)nc(NCC2CCCO2)c1[N+](=O)[O-] (configuration not stated) the results were Giardia killer inactive, ELG1 DNA repair inactive, RORgamma inh inactive, p53 reactivator inactive, BRCA1 expr act inactive and Gal4-VP16 FLuc inactive.
Screening CCOc1cc(NC(=S)NCC2CCCO2)c(OCC)cc1NC(=O)C1CC1 (configuration not stated) returned Giardia killer inactive, ELG1 DNA repair inactive, RORgamma inh 11µM, p53 reactivator inactive, BRCA1 expr act inactive and Gal4-VP16 FLuc inactive.
Screening CNC(=S)Nc1cccc([N+](=O)[O-])c1 returned Giardia killer inactive, ELG1 DNA repair inactive, RORgamma inh inactive, p53 reactivator inactive, BRCA1 expr act inactive and Gal4-VP16 FLuc inactive.
Screening C[C@H](CO)N1C[C@H](C)[C@H](CN(C)C(=O)c2ccccn2)Oc2cc(C#Cc3ccc(F)cc3)ccc2S1(=O)=O returned BRCA1 expr act inactive.
Screening Cc1c(C(=O)NC(=S)Nc2ccccc2N2CCCC2)cccc1[N+](=O)[O-] returned Giardia killer inactive, ELG1 DNA repair inactive, RORgamma inh inconclusive, p53 reactivator inactive, BRCA1 expr act inactive and Gal4-VP16 FLuc inactive.
O=c1c2ccccc2nc(/C=C/c2ccc(Br)cc2)n1CCCO was read as Giardia killer inactive, ELG1 DNA repair inactive, RORgamma inh inactive, p53 reactivator inactive, BRCA1 expr act inactive and Gal4-VP16 FLuc inactive.
For O=C(CCSCc1ccc(Cl)cc1)NCc1cccnc1 the results were Giardia killer inactive, ELG1 DNA repair inactive, RORgamma inh inactive, p53 reactivator inactive, BRCA1 expr act inactive and Gal4-VP16 FLuc inactive.
Screening CCn1c(=NC(=O)c2ccc(N3C(=O)CCC3=O)cc2)sc2c(OC)ccc(OC)c21 returned Giardia killer inconclusive, ELG1 DNA repair inconclusive, RORgamma inh inactive, p53 reactivator inactive, BRCA1 expr act inactive and Gal4-VP16 FLuc inactive.
COC(=O)C(Cc1c[nH]c2ccccc12)NC(=O)C1CC1 (configuration not stated) was read as Giardia killer inactive, ELG1 DNA repair inactive, RORgamma inh inactive, p53 reactivator inactive, BRCA1 expr act inactive and Gal4-VP16 FLuc inactive.
For CCOC(=O)N1CCN(C(=O)c2ccccc2NC(=O)COc2ccccc2C)CC1 the results were Giardia killer inactive, ELG1 DNA repair inconclusive, RORgamma inh inconclusive, p53 reactivator inactive, BRCA1 expr act inactive and Gal4-VP16 FLuc inactive.
Screening O=C(OCC(=O)N1CCOCC1)c1ccccc1Br returned Giardia killer inactive, ELG1 DNA repair inconclusive, RORgamma inh inactive, p53 reactivator inactive, BRCA1 expr act inactive and Gal4-VP16 FLuc inactive.
For O=C(Nc1ccccc1)c1nc[nH]c1C(=O)N1CCN(c2ccccc2)CC1 the results were Giardia killer inactive, ELG1 DNA repair inactive, p53 reactivator inactive and BRCA1 expr act inactive.
`COc1ccccc1CNC(=O)COc1ccc(C)cc1` gave Giardia killer inactive, ELG1 DNA repair inactive, RORgamma inh inactive, BRCA1 expr act inactive and Gal4-VP16 FLuc inactive.
Cc1cc(=O)[nH]c(=S)n1-c1ccccc1 was read as Giardia killer inactive, ELG1 DNA repair inconclusive, RORgamma inh inactive, p53 reactivator inactive, BRCA1 expr act inactive and Gal4-VP16 FLuc inactive.
For COc1cc(NC(=O)c2ccc([N+](=O)[O-])o2)ccc1NC(=O)c1ccco1 the results were Giardia killer -96, ELG1 DNA repair inactive, RORgamma inh inconclusive, p53 reactivator inactive, BRCA1 expr act inactive and Gal4-VP16 FLuc inconclusive.
`Oc1ccc(N=C/C=C/c2cccc(Br)c2)cc1-c1nc2ccccc2s1` gave Giardia killer inactive, ELG1 DNA repair inconclusive, RORgamma inh inconclusive, p53 reactivator inconclusive, BRCA1 expr act inactive and Gal4-VP16 FLuc 7.9µM.
Clc1ccccc1-c1nc2ccccc2[nH]1 was read as Giardia killer inactive, ELG1 DNA repair inconclusive, RORgamma inh inactive, p53 reactivator inactive, BRCA1 expr act inconclusive and Gal4-VP16 FLuc inactive.
For O=C1OCc2ccc(NC(=O)C3CCCCC3)cc21 the results were Giardia killer inactive, ELG1 DNA repair inactive, RORgamma inh inactive, p53 reactivator inactive, BRCA1 expr act inactive and Gal4-VP16 FLuc inactive.
`C=CCn1c(C)cc(C(=O)COc2ccc(N(C)S(=O)(=O)c3ccc(NC(C)=O)cc3)cc2)c1C` gave Giardia killer inactive, ELG1 DNA repair inconclusive, p53 reactivator inactive and BRCA1 expr act inactive.
For O=S(=O)(c1cccc(-c2csc(-c3ccccc3)n2)c1)N1CCOCC1 the results were Giardia killer inactive, ELG1 DNA repair inactive, RORgamma inh inactive, p53 reactivator inactive, BRCA1 expr act inactive and Gal4-VP16 FLuc inactive.
`O=C(CN1c2cccc3cccc(c23)S1(=O)=O)N1CCOCC1` gave Giardia killer inactive, ELG1 DNA repair inactive, RORgamma inh inactive, p53 reactivator inactive, BRCA1 expr act inactive and Gal4-VP16 FLuc inactive.
`CCOC(=O)c1ccc(NC(=O)C2CCN(S(=O)(=O)c3ccccc3)CC2)cc1` gave Giardia killer inactive and BRCA1 expr act inactive.
COc1ccc(-c2nc(Cn3c(SCc4ccc(C)cc4)nc4ccncc43)c(C)o2)cc1OC was read as Giardia killer inactive, ELG1 DNA repair 13µM, RORgamma inh inactive, p53 reactivator inactive, BRCA1 expr act inactive and Gal4-VP16 FLuc inconclusive.
